Hits are enriched below; roughly 3.4% of the tested compounds scored in any of these assays.
MITF primary: inhibitors of human MITF; AlphaScreen MITF homodimerization, bead proximity signal; inhibition, % at 2.6 µM; hit rate 0.91% among 650,000; in the data active = inhibition above about 50%
TEAD-YAP block: TEAD-YAP interaction inhibition; hit rate 1.4% among 640,000; AID 1259422; HEK-TIYL cells, TEAD-Gal4/YAP UAS-luciferase luminescence; inhibition, % at 9.12 µM; in the data active = inhibition above about 32%
GPR151 activ: activates the human receptor GPR151; PathHunter beta-arrestin GPR151 cells, luminescence; activation, % at 11.2 µM; hit rate 1% among 650,000; AID 1508602; in the data active = activation above about 4.9%
Target sequence (Q8TDV0 whole entry, looked up): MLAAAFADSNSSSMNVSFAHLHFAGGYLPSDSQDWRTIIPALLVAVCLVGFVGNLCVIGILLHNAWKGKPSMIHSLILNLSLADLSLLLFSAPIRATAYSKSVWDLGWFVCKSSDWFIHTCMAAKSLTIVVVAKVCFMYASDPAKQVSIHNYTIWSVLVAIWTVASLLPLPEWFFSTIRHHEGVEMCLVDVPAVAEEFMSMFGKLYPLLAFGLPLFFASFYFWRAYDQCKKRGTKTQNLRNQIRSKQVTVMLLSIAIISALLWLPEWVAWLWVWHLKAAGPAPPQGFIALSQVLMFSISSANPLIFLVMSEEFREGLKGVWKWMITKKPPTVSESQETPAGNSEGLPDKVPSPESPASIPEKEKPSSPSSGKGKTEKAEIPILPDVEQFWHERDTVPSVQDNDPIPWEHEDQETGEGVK
FBW7 activator: human FBW7 E3 ligase activation, primary screen; hit rate 0.13% among 650,000; normalized activity (activation), % at 26.1 µM; AlphaScreen FBW7–phospho-cyclin E peptide binding, activator screen; in the data active = normalized activity above about 1.9%;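 also: purified mutant Fbw7 with reduced substrate affinity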
GPR151 conf act: human GPR151 activation, confirmation screen; 6,700 tested, under 10 active; activation, % at 11.2 µM; shares compounds with GPR151 activ; GPR151 PathHunter beta-arrestin cells, luminescence, 90 min; % of EA-reagent control over plate median; AID 1508609;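 active = mean percent activation across replicates above the confirmation screen cutoff of 4.91%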
GPR119 ag: counter-screen for GPR151 activators: effect on human GPR119; shares compounds with GPR151 activ; hit rate 0.3% among 6,700; AID 1508611; GPR119 PathHunter beta-arrestin cells, luminescence, 90 min; 0 = compound-well median, 100 = enzyme-acceptor control; activation, % at 11.2 µM;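 active = mean percent activation in the counterscreen above 29.09%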;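 also: counterscreen on off-target GPR119 to flag nonselective hits from the GPR151 activator screen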
Of the large screens only hits and unclear results are named; the others gave an inactive call (follow-up assays come after a bar, where shown); ! = not confirmed by another sample.

CCCCN(CC)C(=O)/C=C/c1cc(OC)c(OC)c(OC)c1	GPR151 activ 5.0 | GPR151 conf act inactive | GPR119 ag inactive
CCCc1nc2ccccc2c(=O)n1NC(=O)c1c(O)c2ccccc2n(CCC)c1=O	none
CCn1c(-c2ccc(Cl)cc2)csc1=Nc1ccccc1	none
COC(=O)CN1C(=O)S/C(=C/c2ccc(OCC(=O)O)cc2)C1=O	GPR151 activ 9.8 | GPR151 conf act inactive | GPR119 ag inactive
CCOc1ccccc1C1NC(=O)N(C)C(C)=C1C(=O)OC (stereo unspecified)	GPR151 activ 6.0 | GPR151 conf act inactive | GPR119 ag inactive
CCCCCc1ccc(OCCOCCn2c[n+](C)c3ccccc32)c(CCCCC)c1	TEAD-YAP block 52, GPR151 activ 4.9 | GPR151 conf act inactive | GPR119 ag inactive
O=C(NCCc1ccccc1)c1ccccc1-n1cnc2ccccc2c1=O	none
CCOC(=O)c1cnn(-c2ccc(Cl)nn2)c1/N=C/N(C)C	none
COc1ccc(CCNc2cc(N3CCN(S(=O)(=O)c4ccc(OC)c(OC)c4)CC3)ccc2[N+](=O)[O-])cc1OC	none
CCOC(=O)C1=C(C)N(c2ccc(Br)cc2)C(=O)/C1=C\c1ccc(C(=O)OC)cc1	GPR151 activ 15.9 | GPR151 conf act inactive | GPR119 ag inactive
Cc1c(C(=O)NCCN(C)C)sc2ncn(CC(=O)N3CCCCC3)c(=O)c12	none
Cc1ccnc(NC(=O)NC2CC(=O)N(c3ccccc3)C2)c1 (stereo unspecified)	GPR151 activ 6.1 | GPR151 conf act inactive | GPR119 ag inactive
Cc1cc(N(CC(=O)NC2CCCCC2)S(C)(=O)=O)ccc1Br	GPR151 activ 8.1 | GPR151 conf act inactive | GPR119 ag inactive
COc1ccccc1COCC(O)CNCCc1ccc(C(F)(F)F)cc1 (stereo unspecified)	none
CCN(CC)CCCNCc1cccc(Br)c1	none
O=C(/C=C/c1cc([N+](=O)[O-])ccc1O)Nc1cccc(Br)c1	GPR151 activ 5.6 | GPR151 conf act inactive | GPR119 ag inactive
CC1=C(C)SC(=C(C#N)c2nnc(N3CCOCC3)n2-c2ccccc2)S1	GPR151 activ 5.4 | GPR151 conf act inactive | GPR119 ag inactive
CCOC(=O)c1c(C)nc2c(c1C)/C(=N/O)CC(C)(C)C2	GPR151 activ 5.0 | GPR151 conf act inactive | GPR119 ag inactive
COc1cccc(S(=O)(=O)NCc2ccccn2)c1	none
COc1cccc(OC)c1C(=O)N(Cc1nc(-c2ccc(C)cc2)no1)C(C)C	GPR151 activ 9.7 | GPR151 conf act inactive | GPR119 ag inactive
CCOc1ccccc1CNCc1c(C(=O)O)[nH]c2cc(C)ccc12	none
O=C(Nc1cccc2ccccc12)c1ccccc1I	none
Cc1ccc(NC(=O)CN(c2ccc(Cl)cc2C)S(C)(=O)=O)cc1	none
COC(=O)c1c(NC(=O)CSc2nccc(C)n2)sc(C(C)=O)c1C	none
NC(C(=O)O)c1cc(O)ccc1Cl (stereo unspecified)	none (no result: TEAD-YAP block)
O=C(CCc1nnc(CCc2c[nH]c3ccccc23)o1)N1CCCCCCC1	GPR151 activ 6.6 | GPR151 conf act inactive | GPR119 ag inactive
CC1CCCC(C)N1C(=O)Cn1c(C(F)(F)F)nc2ccccc21 (stereo unspecified)	GPR151 activ 12 | GPR151 conf act inactive | GPR119 ag inactive
CC1CC(C)CN(C(=O)c2ccc(N3CC4CC(C3)c3cccc(=O)n3C4)c(NC(=O)c3ccc(F)cc3)c2)C1 (stereo unspecified)	GPR151 activ 6.3 | GPR151 conf act inactive | GPR119 ag inactive
O=C(CSCCc1ccccn1)Nc1ccc(I)cc1	GPR151 activ 5.7 | GPR151 conf act inactive | GPR119 ag inactive
COc1ccc(N2CC(NC(=O)Nc3ccccc3C(N)=O)CC2=O)cc1OC (stereo unspecified)	GPR151 activ 5.4 | GPR151 conf act inactive | GPR119 ag inactive
O=C(CSc1nnc(CNC(=O)c2ccccc2)o1)NCc1ccco1	GPR151 activ 7.8 | GPR151 conf act inactive | GPR119 ag inactive
O=C(CN1CCN(S(=O)(=O)c2ccc(Cl)cc2)CC1)c1ccc(F)cc1	GPR151 activ 15 | GPR151 conf act inactive | GPR119 ag inactive
Oc1c(C=Nc2ccc(I)cc2)sc2ccccc12	none
CCOC(=O)/C(N=Nc1cc(Cl)c(OC)cc1OC)=C(\C)O	GPR151 activ 4.9 | GPR151 conf act inactive | GPR119 ag inactive
CC1CCN(C(=O)CSc2nc(=O)n(CCO)c3c2CCCC3)CC1	GPR151 activ 8.3 | GPR151 conf act inactive | GPR119 ag inactive
Cc1ccc(CN2CCN(C(=O)C3CCC3)CC2)cc1	GPR151 activ 5.0 | GPR151 conf act inactive | GPR119 ag inactive
CC(C)(C)c1ccc(S(=O)(=O)NCC(=O)Nc2ccc3c(c2)OCO3)cc1	none
Cc1ccccc1NC(=O)C(=O)NCC(c1ccc2c(c1)OCO2)N1CCN(C)CC1 (stereo unspecified)	GPR151 activ 5.7 | GPR151 conf act inactive | GPR119 ag inactive
COc1ccc([N+](=O)[O-])cc1NC(=O)/C(C#N)=C/c1ccc(-c2ccc(C(=O)O)cc2)o1	none
CC(=O)N1CCN(Cc2ccccc2)CC1C(=O)NCc1ccccc1 (stereo unspecified)	GPR151 activ 5.5 | GPR151 conf act inactive | GPR119 ag inactive
N=c1ncn(Cc2ccccc2)c2nc(SCCO)[nH]c12	none
Cc1cc(C)c2c(N)c(C(=O)Nc3ccccc3)sc2n1	none
Fc1ccc(OCCCN2CCNCC2)cc1	none
Cc1ccc(C(=O)c2nocc2C(=O)c2cccs2)cc1	GPR151 activ 6.1 | GPR151 conf act inactive | GPR119 ag inactive
CC(=O)c1ccc(N2CCN(Cc3ccoc3)CC2)cc1	GPR151 activ 5.9 | GPR151 conf act inactive | GPR119 ag inactive
O=C(Nc1ccc2oc(-c3ccc(Br)cc3)nc2c1)c1cc([N+](=O)[O-])ccc1Cl	GPR151 activ 6.6 | GPR151 conf act inactive | GPR119 ag inactive
Cc1cc(C)n2nc(NCc3ccccc3Cl)nc2n1	GPR151 activ 5.1 | GPR151 conf act inactive | GPR119 ag inactive
CCOc1cc(C2Nc3ccccc3NC3=C2C(=O)CC(c2ccc(OC)cc2)C3)cc(Cl)c1O (stereo unspecified)	GPR151 activ 4.9 | GPR151 conf act inactive | GPR119 ag inactive
CC(Cl)C(=O)Nc1cccc([N+](=O)[O-])c1 (stereo unspecified)	none
O=C1CCCN1CCCNc1nc(NCc2cccnc2)nc2c1ncn2CCN1CCCC1=O	GPR151 activ 6.7 | GPR151 conf act inactive | GPR119 ag inactive
Cc1ccc(NC(=O)c2ccc(F)cc2C)cc1	GPR151 activ 5.3 | GPR151 conf act inactive | GPR119 ag inactive
O=C(COC(=O)c1cc(-c2ccc(Br)cc2)nc2ccccc12)c1ccc(Cl)cc1	none
O=S(=O)(Nc1ccc(S(=O)(=O)Nc2ccccc2)cc1)c1ccccc1	none
